From PubChem BioAssay (EPA / NIEHS)
“And” between values parts separate entries of the source, which are not always exact repeats. Equal entries are not always repeated. Records with an inconclusive call do not appear. Where a structure was tested more than once in an assay, its records may differ in their call. The source made the active and inactive calls. How the source made its calls, unless noted: active means hit-call score of the fitted dose curve at least 0.9, where 1 is the maximum; inconclusive means response in the unintended direction; inactive means score below 0.9.

Columns and labels:
[1] = Tanguay_ZF_120hpf_CFIN_legacy: (Legacy) Oregon State University Tanguay Lab 120 Hour Post-fertilization zebrafish Assay for Caudal Fin Malformation (AID 2283649)
Outline: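 Binary presence or absence of caudal fin malformation at 120 hpf, read by brightfield microscopy, with DMSO as baseline. Larvae came from 5D wild-type embryos exposed statically from 6 hpf at 28C after pronase dechorionation.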

[2] = Tanguay_ZF_120hpf_PIG_legacy: (Legacy) Oregon State University Tanguay Lab 120 Hour Post-fertilization zebrafish Assay for Pigmentation Malformation (AID 2283650)
Outline: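 Endpoint is incidence of abnormal pigmentation at 120 hpf in dechorionated 5D zebrafish exposed singly from 6 hpf at 28C, DMSO vehicle at 0.64%. Embryos dying by 24 or 120 hpf are excluded from scoring.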

[3] = Tanguay_ZF_120hpf_CIRC_legacy: (Legacy) Oregon State University Tanguay Lab 120 Hour Post-fertilization zebrafish Assay for Circulatory Malformation (AID 2283651)
Outline: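 Binary circulatory malformation call at 120 hpf by brightfield imaging of zebrafish larvae; chorion removed at 4 hpf, static exposure from 6 hpf in sealed dark plates at 28C, final DMSO 0.64%; non-mortality endpoints skipped if embryo died.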

[4] = Tanguay_ZF_120hpf_SWIM_legacy: (Legacy) Oregon State University Tanguay Lab 120 Hour Post-fertilization zebrafish Assay for Swim Bladder Malformation (AID 2283654);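 further: swim bladder malformation in each larva scored yes or no under brightfield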
Outline: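 Static waterborne exposure of single dechorionated Tropical 5D zebrafish embryos, 6–120 hpf, 28C, 0.64% DMSO final. Read-out: swim bladder malformation, present/absent, relative to DMSO negative control; trimethyltin chloride 5uM served as positive control.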

[5] = Tanguay_ZF_120hpf_TRUN_legacy: (Legacy) Oregon State University Tanguay Lab 120 Hour Post-fertilization zebrafish Assay for Truncated Body (AID 2283655)
Outline: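 Truncated body is recorded as a binary endpoint at 120 hpf by brightfield imaging of wild-type 5D larvae. Exposure runs statically from 6 hpf at 28C with 0.64% DMSO; embryos dying earlier are not scored.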

[6] = Tanguay_ZF_120hpf_NC_legacy: (Legacy) Oregon State University Tanguay Lab 120 Hour Post-fertilization zebrafish Assay for Notochord and Tail Malformation (AID 2283656)
Outline: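 Binary scoring of notochord distortion by brightfield microscopy; embryos dying were not scored. Wild-type Tropical 5D embryos, chorion removed, exposed singly and statically from 6 to 120 hpf, 28C, sealed, 0.64% DMSO.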

[7] = CCTE_Simmons_CellTiterGLO_HEK293T: Viability Assessment in CCTE's Assays for Thyroperoxidase (TPO) Inhibition, Simmons Lab (AID 2283665);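 on AC50: cells exposed to compound for 24 h before readout; actives reduce ATP signal below DMSO vehicle meaning cytotoxicity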
Outline: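 Luciferase-coupled ATP content after 24 h exposure gives viability; 8-point series from 5 nM to 87.5 uM final in 0.5% DMSO. Human HEK293T cells, 1% FBS medium, three biological replicates, dichlone positive control.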

[8] = Tanguay_ZF_120hpf_TR_legacy: (Legacy) Oregon State University Tanguay Lab 120 Hour Post-fertilization zebrafish Assay for Touch Response (AID 2283667)
Outline: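 Readout is presence or absence of touch response in 120 hpf zebrafish larvae, assessed by brightfield observation after continuous static exposure at 28C. Final vehicle was 0.64% (vol/vol) DMSO.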

[9] = STM_H9_CystineISnorm_perc: Stemina devTOX quickPredict H9 human embryonic stem cell (hESC)-based Assay for Cystine (CYSS) Metabolite Biomarker, Normalized (AID 2283713; active means hit-call score of the fitted dose curve at least 0.9, where 1 is the maximum; inactive means score below 0.9)
Outline: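 Cystine in spent media from the last 24 h of a 72 h H9 hESC exposure (daily re-dosing), measured by UPLC-HRMS. Values normalized to isotopic internal standard, then to 0.1% DMSO; viability via CellTiter-Fluor.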

[10] = STM_H9_OrnCyssISnorm_ratio: Stemina devTOX quickPredict H9 human embryonic stem cell (hESC)-based Assay for Ornithine (ORN):Cystine (CYSS) Ratio (AID 2283714)
Outline: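 H9 hESC, 72h, q24h re-dose; last-day media → acetonitrile deproteinization → UPLC-HRMS. ORN:CYSS ratio from isotope-normalized EIC areas, vs 0.1% DMSO; MTX references on each plate.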

[11] = CEETOX_H295R_MTT_cell_viability: Viability Assessment in the CeeTox HT-H295R MTT Assay (AID 2283718; active means hit-call score of the fitted dose curve at least 0.9, where 1 is the maximum; inactive means score below 0.9)
Outline: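 H295R cells prestimulated 48 h with 10 uM forskolin, then exposed 48 h to test chemical (0.1% DMSO final). Viability by MTT (0.5 mg/ml, 4 h, 37 C), absorbance 570/650 nm; percent change versus DMSO, bidirectional fit.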

[12] = Tanguay_ZF_120hpf_ActivityScore_legacy: (Legacy) Oregon State University Tanguay Lab 120 Hour Post-fertilization zebrafish Assay Score for Activity (AID 2283742);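 on AC50: dechorionated Tropical 5D wild-type zebrafish embryos held singly per well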
Outline: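 In this whole-embryo screen, dechorionated zebrafish were exposed from 6 hpf until 120 hpf at 28C under a 0.64% DMSO vehicle. Developmental malformations and death were recorded by brightfield microscopy as binary endpoints.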

[13] = CCTE_Padilla_ZF_144hpf_TERATOSCORE: (Legacy) CCTE's 144 Hour Post-fertilization zebrafish Assay Teratoscore, Padilla Lab (AID 2283679; active means hit-call score of the fitted dose curve at least 0.9, where 1 is the maximum; inactive means score below 0.9;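 on AC50: zebrafish embryos with chorions exposed by immersion from 6-8 hpf to 5 dpf with daily renewal; teratogenicity score from eye scoring of death hatching and malformations at 144 hpf; higher score means more developmental defects relative to DMSO baseline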)
Outline: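 Larvae scored by eye at 144 hpf for death, hatching and malformations after a day in clean Hanks'. Before that, daily-renewed exposure at 80 uM (0.4% DMSO, 26C) from roughly 6-8 hpf through 5 dpf, 4 embryos per chemical.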

Measured: AC50

O=C(Nc1ccc2[nH]ccc2c1)c1cc2cc(F)ccc2n1Cc1cccc(F)c1
active: [7] 0.753 µM | [9] 1.27 µM | [10] 1.28 µM
not listed: [13]
inactive: all other assays above

CCCCCCCCc1ccc(O)cc1
inactive: [1] | [4] | [5] | [6] | [8] | [12]
active: [7] 22.6 µM | [13] 5.21 µM

C[C@]12CCC(=O)C[C@@H]1CC[C@@H]1[C@@H]2CC[C@]2(C)[C@@H](O)CC[C@@H]12
active: [13] 11.6 µM
not listed: [4] | [7] | [9] | [10]
inactive: all other assays above

Cn1sc(Cl)cc1=O
inactive: [1] | [2] | [4] | [11]
active: [13] 14.9 µM | [12] 39.8 µM

CCC(=O)C(CC(C)N(C)C)(c1ccccc1)c1ccccc1 (stereo not given)
active: [8] 39 µM
inactive: [1] | [2] | [3] | [4] | [5] | [6] | [12]

C=CC(=O)OCCCCCC(C)C
inactive: [1] | [3] | [4] | [5] | [6] | [8] | [12]

COc1cc(-c2ccc(N)c(OC)c2)ccc1N
inactive: [1] | [2] | [3] | [5] | [6] | [8] | [11] | [12]
active: [4] 95.5 µM | [13] 52.6 µM and 79.3 µM | [12] 3.57 µM

O=[N+]([O-])c1ccc(O)c([N+](=O)[O-])c1
active: [13] 4.96 µM | [9] 31.1 µM | [12] 29.6 µM
inactive: [2] | [3] | [4] | [6] | [10]

O=C(O)C(Cl)(Cl)Cl
not listed: [10] | [11]
inactive: all other assays above
